Results on 40 compounds are retold here after PubChem BioAssay (Tox21).

The source made the active and inactive calls. Calls follow the shape of the dose curve; as a rule, active = well fitted activation curve with a large enough effect in the repeat runs; inconclusive = weak or mixed curves; inactive = flat fitted curve, though single readings scatter.

The experiment in a line: Caspase-3/7 induction in CHO-K1 cells by small molecules, qHTS assay (AID 1346980). Also: nearly all actives have a fitted effect of over 15% in size. Conditions: CHO-K1 caspase-3/7 induction, Caspase-Glo luminescence, 17 h; series mostly up to 92.4 µM. An excerpt: National Center for Advancing Translational Sciences [NCATS]
NIH Chemical Genomics Center [NCGC]
U.S. Environmental Protection Agency [EPA]
National Institutes of Environmental Health Sciences [NIEHS]
National Toxicology Program [NTP]
Apoptosis is a process of programmed cell death and plays a central role in the development of multicellular organisms. It is a highly regulated process and induces cell death by activating caspases, which are the members of cysteine aspartic acid-specific protease (caspase) family. Caspases involved in apoptosis are classified by their mechanism of action as initiator caspases (caspase-2, -8, -9 and -10) and executioner caspases (caspase-3, -6, and -7). Inhibition of apoptosis results in number of cancers, autoimmune diseases, inflammatory diseases and viral infection. To identify small molecule compounds that induce apoptosis, a homogeneous, luminescent Caspase-Glo 3/7 assay was used. Wild type CHO-K1 cells were used to screen Tox21 libraries for identifying caspase-3/7 activity inducers.
CHO-K1 cells were dispensed at 1,500 per well in 5uL of culture medium into white solid bottom 1536-well plates (Corning Life Sciences, Corning, NY) using a Multidrop Combi (Thermo Scientific, Waltham, MA) dispenser. The assay plates were incubated at 37 C and 5% CO2 for 5hr, and then 23nL of compounds dissolved in DMSO and positive control were transferred using a Pintool station (Wako, San Diego, CA). The assay plates were incubated at 37C and 5% CO2 for 17hr. For caspase-3/7 activity read, 4uL of Caspase-Glo 3/7 reagent (Promega Corporation, Madison, WI) was added to each well of the assay plates using Flying Reagent Dispenser (FRD, Aurora Discovery, San Diego, CA) and incubated the assay plates at room temperature for 30min. The luminescence signal was quantified using a ViewLux plate reader (Perkin Elmer, Shelton, CT).
A general note: In qHTS, concentration-response curves come from the screen itself.
Take `NC(=O)Nc1ccccc1`: the compound was called inactive.

Take `C=C(C)CS(=O)(=O)O`: the compound was classed as inactive.

As for `CCN(CC)CCOCCOC(=O)C1(c2ccccc2)CCCC1`, the result was inactive.

`NS(=O)(=O)c1ccc(C(=O)O)cc1`: the call was inactive.

In the case of `CCCCCCCCCCCC`, the compound was called inactive.

For the compound `CN1N=C(C(N)=O)CCC1=O`, the outcome was inactive.

For `c1ccc([C@H]2CN3CCSC3=N2)cc1`, the call was inactive.

On to `CN1CCCC1`, for which the outcome was inactive.

Regarding `NC(=O)c1ccc([N+](=O)[O-])cc1`, the result was inactive.

In the case of `CN(C)CCCN1c2ccccc2CCc2ccc(Cl)cc21`, the result was inactive.

`CC1(C)C(O)C(C)(C)C1O` (stereo not given): the call was inactive.

For the compound `C=CCCCCCCCCC=O`, the compound was called inactive.

Turning to `CCN1CCC[C@H]1CNC(=O)c1c(O)c(Cl)cc(Cl)c1OC`, the compound was called inactive.

For `Cc1cnc(NS(=O)(=O)c2ccc(N)cc2)nc1`, the result was inactive.

Regarding `CC(C)(C)NCCNC(C)(C)C`, the call was inactive.

For `Nc1ccccc1S(=O)(=O)O`, the outcome was inactive.

Turning to `CC(C)CNCC(C)C`, the compound was classed as inactive.

Consider `C1OCOCO1`, for which the compound was classed as inactive.

For the compound `COc1ccc(CCN(C)CCCC(C#N)(c2cc(OC)c(OC)c(OC)c2)C(C)C)cc1OC` (stereo not given), the outcome was inactive.

Take `CC(C)OC(=O)c1ccccc1`: the outcome was inactive.

For `O=C1OC(=O)C2CCCCC12` (stereo not given), the outcome was inactive.

As for `CC/C=C\CC/C=C/CO`, the call was inactive.

As to `O=C[C@H](O)[C@@H](O)[C@H](O)[C@H](O)CO`, the compound was classed as inactive.

For the compound `CCCCCCCCCCCCN(CCCCCCCCCCCC)CCCCCCCCCCCC`, the result was inactive.

For `NS(=O)(=O)c1cc(C(=O)O)cc(N2CCCC2)c1Oc1ccccc1`, the compound was classed as inactive.

On to `C=C(C)C(=O)OCCCCCCCC(C)C`, for which the compound was classed as inactive.

In the case of `CC(NC(CCc1ccccc1)C(=O)O)C(=O)N1C(=O)N(C)CC1C(=O)O` (stereo not given), the compound was called inactive.

Regarding `COc1ccc2c(c1)CCCC2=O`, the outcome was inactive.

`O=C(O)c1ccccc1OP(=O)(O)O`: the result was inactive.

`COC(=O)c1c(Cl)c(Cl)c(C(=O)OC)c(Cl)c1Cl`: the outcome was inactive.

As for `Cc1cc2c(cc1S(N)(=O)=O)S(=O)(=O)CCC2`, the result was inactive.

Take `CC(=O)OCC(=O)[C@@]1(O)CCC2C3CCC4=CC(=O)CC[C@]4(C)C3[C@@H](O)C[C@@]21C` (stereo not given in full): the outcome was inactive.

Regarding `Nc1c2c(nc3ccccc13)CCCC2O` (stereo not given), the result was inactive.

Regarding `CCn1ccnc1CC1COc2ccccc2O1` (stereo not given), the call was inactive.

In the case of `COC(=O)[C@@H](N)Cc1ccc(O)c(O)c1`, the compound was classed as inactive.

Turning to `OC[C@]1(O)OC[C@@H](O)[C@H](O)[C@@H]1O`, the result was inactive.

`Cn1cc(S(C)=O)c(=O)c2ccc(F)cc21` (stereo not given): the outcome was inactive.

For `O=[N+]([O-])c1ccc(F)cc1F`, the outcome was inactive.

Regarding `CC1=CC(C)C(C=O)CC1` (stereo not given), the outcome was inactive.

On to `Cc1nc2c([nH]1)c(=O)n(C)c(=O)n2Cc1ccco1`, for which the outcome was inactive.
